# Measurements as given in ChEMBL document CHEMBL3988442, “University of Dundee, Small-Polar-MMV Screening Library” (2021).
# Target: AMP-activated protein kinase, AMPK (Homo sapiens) (UniProt P54646+O43741+P54619+Q9UGJ0+Q9Y478+Q13131+Q9UGI9)
# Experiment: AMP-dependent Kinase enzyme assay. An in vitro enzyme assay that detects ADP turnover that is directly proportional to AMPK activity. This uses naive AMPK that is activated during the assay with MK-8722
# Type: functional
# Parameters: scale not given: direction of the effect not stated beside the values
# Settings: 30 µM
row,Structure (SMILES),Percent Effect [%]
1,CCn1cc(CNCCNc2ncc(Cl)cc2Cl)cn1,4.84
2,COC(=O)Cn1c(C)cc(=O)c2cc(F)ccc21,1.38
3,Cc1nonc1CN1CC[C@@](O)(C2CCOCC2)[C@H](C)C1,-6.73
4,Cn1cc(CNCCNc2ncc(Cl)cc2Cl)cn1,-10.3
5,CC(=O)N[C@H]1CN(S(=O)(=O)N(C)Cc2ccccc2)C[C@@H]1C1CC1,1.32
6,COc1cccc([C@@]2(O)CC[C@@H]3CN(C(=O)c4c[nH]nc4C)C[C@@H]32)c1,10.8
7,CCc1nc(C)c(CN2CCOC(Cc3ccccc3Cl)C2)[nH]1 (centres undefined),-2.77
8,CC(C)(C)c1cc(CNC(=O)c2cc(COc3ccccc3)[nH]n2)[nH]n1,17.9
9,CC(CNC(=O)CCn1cncn1)N1CCc2ccccc21 (centres undefined),6.66
10,CN1C(=O)[C@H]2CC[C@@H]1CN(C(=O)Nc1ccccc1C(F)(F)F)C2,-0.892
11,Cc1cc(N2CCC(n3cc(CCCO)nn3)CC2)ccn1,2.02
12,Cc1cc(C(=O)N2CCC(CCC(=O)NCCN(C)C)CC2)ccc1O,21.5
13,CCc1nnc(C(C)N2CCC(NC(=O)C3CCCCC3)CC2)o1 (centres undefined),2.87
14,Cc1nnsc1CNC(=O)Nc1cccc(N2CCN(C)C2=O)c1,-11
15,Cc1cc(C)c2c(NC(C)c3nncn3C3CCCC3)ncnc2n1 (centres undefined),4.35
16,CCCNc1ncc(CN2CCC3(CCNC(=O)CC3)CC2)cn1,-1.43
17,Cn1c(CN2CC[C@](C)(O)C(C)(C)C2)cc2ccccc21,12.4
18,CCC1c2ccccc2CCN1CCNS(C)(=O)=O (centres undefined),-4.87
19,COC(=O)c1ccc(N2CCN(C(=O)CCCc3cn[nH]c3)CC2)cc1,6
20,Nc1cc(C(=O)N2CCC(Oc3cccc(C(F)(F)F)c3)CC2)ccn1,-4.01

row,Structure (SMILES),Percent Effect [%]
1,CCCn1cc(CN2CCOCC2c2[nH]ncc2C)cn1 (centres undefined),14.3
2,Cc1nccn1CCCN1CCCC(c2ccccc2)C1 (centres undefined),-4.4
3,O=C(NCC(F)(F)F)c1ccc(-n2cncn2)nn1,-2.06
4,Cc1noc(C)c1C(=O)N(C)C(C)c1ccc(S(C)(=O)=O)cc1 (centres undefined),-2.19
5,COc1cc(Cl)cc(CN2CCCC(N3CCCC3)C2)c1OC (centres undefined),4.91
6,CCn1cnnc1CCNS(=O)(=O)N1CCCC1c1ccco1 (centres undefined),-10.7
7,Cc1ccc(NC(=O)CN[C@H](C(N)=O)C(C)C)cc1F,-14.9
8,O=C(Cn1nc2ccccc2n1)N1CCCC(O)(CO)C1 (centres undefined),-6.31
9,CCCC(=O)Nc1cccc(C(=O)N(C)CCCC2CCCO2)c1 (centres undefined),7.97
10,Cc1ccc(OCc2occc2C(=O)O)cc1,12.4
11,CN(C)CCN(Cc1ccc(F)cc1)C(=O)c1ccn(C)c(=O)c1,9.83
12,O=C(C1CC1)N1CCCC(C2=Nc3ccccc3S(=O)(=O)N2)C1 (centres undefined),24.4
13,CC(c1nc(C2CC2)no1)N1CCc2c(ncn2C)C1 (centres undefined),12
14,Clc1ccc2c(c1)C=C(CNC1CCc3ncnn3C1)CO2 (centres undefined),12.6
15,Cc1ccccc1Oc1ncccc1CNC(=O)Cn1cccnc1=O,-5.58
16,COCCNC(=O)NCc1ccc(-n2ccc(C(F)(F)F)n2)cc1,-8.71
17,NC(=O)NC(CC(=O)N1CCc2sccc2C1)c1cccc(Br)c1 (centres undefined),13.9
18,O=C(NCc1nncn1C1CC1)c1cccnc1Oc1ccccc1,1.39
19,CC(NC(=O)NCc1cccnc1N(C)C)c1ccc(F)cc1 (centres undefined),-7.51
